Source: PubChem BioAssay (National Center for Advancing Translational Sciences (NCATS))
IMPase inh = qHTS Assay for Identifying the Cell-Membrane Permeable IMPase Inhibitors; AID 901, 2007; 120,000 tested, under 10 active; inhibition (IP1 accumulation), % at 46.1 µM; CHO-M1 cells, IP1 accumulation, HTRF TR-FRET ratio; active means well fitted curve in the direction sought with a large enough effect in the signal ratio, not every such curve was filed as active; inconclusive means small, poorly fitted or top-dose-only effect, or a change in a side signal; inactive means no such curve, though single readings can be large or run the other way; the % refers to the signal ratio;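 further: cells stimulated with carbachol in lithium chloride buffer; higher means more IMPase inhibition seen as more IP1 and lower FRET ratio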
Target sequence (P97697 whole entry, looked up): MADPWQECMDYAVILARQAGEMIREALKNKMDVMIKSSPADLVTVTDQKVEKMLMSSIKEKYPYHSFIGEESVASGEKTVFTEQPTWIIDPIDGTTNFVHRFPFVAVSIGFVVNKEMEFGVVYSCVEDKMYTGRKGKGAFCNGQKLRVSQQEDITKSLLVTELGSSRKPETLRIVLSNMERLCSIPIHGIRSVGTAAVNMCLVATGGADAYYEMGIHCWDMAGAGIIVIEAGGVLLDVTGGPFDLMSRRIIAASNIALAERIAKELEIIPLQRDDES
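Measured: the HTRF emission ratio (665/620 nm) plus the 620 nm donor channel, each fitted to the Hill equation to give AC50. Cells were CHO-M1 given compounds up to 46 uM and a 30 min carbachol stimulation at 37C.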
HttQ103 aggreg = qHTS Multiplex Assay to Identify Dual Action Probes in a Cell Model of Huntington: Aggregate Formation (GFP); PC12 HttQ103-GFP aggregates, Acumen cytometry, 40 h; Potency, µM (titrated, usually from 46.1 µM), hits mostly inhibitors; hit rate 1.1% among 220,000; further: nearly all actives have a fitted effect of over 60% in size
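Aggregates are detected as GFP objects 1–25 µm with signal 6 STDEV over background in lysates of induced PC12 cells. These carry Huntingtin exon 1 with 103 glutamines fused to GFP under an ecdysone promoter; compounds titrated.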
IMPase Li inh = qHTS Assay for Identifying the Cell-Membrane Permeable IMPase Inhibitors: Potentiation with Lithium; CHO-M1 cells, IP1 TR-FRET (IP-One), carbachol + lithium; hit rate 0.35% among 210,000; Potency, µM (doses to about 59.4 µM), usual class: inhibitors; AID 1457, 2008;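 further: IP1 builds up when IMPase is blocked and the TR-FRET signal falls; nearly all actives have a fitted effect of over 50% in size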
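Concentration–response in CHO-M1 cells, lithium-potentiated; 30 min at 37C. IP1 detected by competitive TR-FRET after 10 min lysis at RT. Hill-fitted AC50.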
NPSR antag = qHTS Assay for Antagonists of the Neuropeptide S Receptor: cAMP Signal Transduction | Q6W5P4 | CHO-NPSR cells, cAMP TR-FRET, antagonist mode | Potency, µM (highest dose often 38.3 µM), usual class: inhibitors | hit rate 1% among 220,000 | AID 1461, 2008; further: nearly all actives have a fitted effect of over 50% in size
Target sequence (Q6W5P4 whole entry, looked up): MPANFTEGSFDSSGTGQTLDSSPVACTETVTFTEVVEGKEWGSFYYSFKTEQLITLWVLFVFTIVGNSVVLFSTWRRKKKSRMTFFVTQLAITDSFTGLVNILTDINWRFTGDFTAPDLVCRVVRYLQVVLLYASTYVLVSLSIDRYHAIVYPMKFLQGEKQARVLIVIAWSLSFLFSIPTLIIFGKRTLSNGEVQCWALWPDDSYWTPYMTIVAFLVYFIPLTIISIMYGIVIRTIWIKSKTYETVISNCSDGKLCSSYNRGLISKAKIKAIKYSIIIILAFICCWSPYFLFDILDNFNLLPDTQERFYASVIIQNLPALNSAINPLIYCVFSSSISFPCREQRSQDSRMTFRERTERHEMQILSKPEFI
PNC assembly inh = High Content Assay for Compounds that inhibit the Assembly of the Perinucleolar Compartment | PC3M PTB-GFP, PNC prevalence imaging, 16 h; stronger effect = lower value | activity change (PNC), negative = inhibition, % at 10 µM | hit rate 3.1% among 140,000 | AID 2417, 2010;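 active means readout at or below -70, meaning at least 70% loss of cells showing the perinucleolar compartment, a nuclear body marking cancer cells; inconclusive means readout between -30 and a set limit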
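Read-out is percentage of cells bearing a perinucleolar compartment, from automated 20x imaging of fixed, Hoechst-stained PC3M PTB-GFP cells. Cells were seeded 4 h, then exposed 16 h to compound (23 nl of library stock) in duplicate plates.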
HTT cytoprotect = qHTS Multiplex Assay to Identify Dual Action Probes in a Cell Model of Huntington: Cytoprotection (ATP); PC12 HTT-Q103 induced, cytoprotection, ATP luminescence, 40 h; AID 1471, 2008; hit rate 0.14% among 230,000; Potency, µM (highest dose often 56.4 µM), actives largely listed as activators; further: nearly all actives have a fitted effect of over 45% in size
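Readout: ATPlite luminescence (ATP level). Model: stable PC12, inducible Htt exon1 Q103-GFP. Inducer: tebufenozide, 100 nM final. Compounds: dose series. No G418 in medium.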
A number is an active result; - = inactive; ? = inconclusive; . = not tested or not shown; [ ] = remark or other dose. An excerpt weighted towards active compounds, which were near 3.4% of everything screened. Unless noted, the call rests on the fitted dose curve; in most records, active means well fitted curve in the direction sought with a large enough effect; inconclusive means small, poorly fitted or top-dose-only effect, or another doubt; inactive means no such curve, though single readings can be large; an effect the other way counts as inactive or inconclusive.

SMILES	IMPase inh	HttQ103 aggreg	IMPase Li inh	NPSR antag	PNC assembly inh	HTT cytoprotect
COc1cccc(CNc2ncnc3cc(OC)c(OC)cc23)c1	-[1.84 µM]	?	-	-	-	-[10 µM]
CCC(=O)Nc1ccc(S(=O)(=O)NCCc2ccccc2)cc1	-	-[9.22 µM]	-	-	-	?
CC1(C)Cc2c(sc3[nH]c(=S)n(Cc4ccccc4)c(=O)c23)CO1	-	17.8µM	-	-	-	-
COc1ccc(CCNC(=O)C2CCN(Cc3nc(-c4cccc(Cl)c4)oc3C)CC2)cc1OC	-	-	-	-	-83	-[0.074 µM]
O=C1COc2ccc(C(=O)NC3CC3)cc2N1	.	-	-	-	.	-
Cc1ccc(-c2oc3ccccc3c(=O)c2O)cc1	-	11µM	-	-	-	-
CCCc1cc(=O)n2[nH]c(-c3ccc(C)cc3)cc2n1	-	-	-	-	-	-
O=C(CCc1ccccc1)N1CCN(c2ccc([N+](=O)[O-])cc2)CC1	.	-	-	-	.	-
CCOc1ccc(NC2=NCCC(=O)N2Cc2cccs2)cc1	-	-	-	-	?	-[10 µM]
CN1CCN(CCCNC(=O)c2cc3c(-c4ccc(Cl)cc4)nn(C)c3s2)CC1	-	?	-	10µM	-	-
O=C(COC(=O)c1ccc2c(c1)C(=O)N(c1cccc3ncccc13)C2=O)c1ccc(Cl)cc1	.	-	-	-	-	-[10 µM]
CCSc1nc(-c2ccccc2)nc(C(Cl)Cl)n1	-	10µM	-	-	-	-[1.9 µM]
Cc1[nH]c2ccccc2c1Cc1nnc(SCCC#N)o1	-	-	-	-	-100	?
c1ccc(Nc2nc(NCc3ccco3)c3ccccc3n2)cc1	.	-[9.22 µM]	.	?	.	-[10 µM]
O=c1cnc2cnc(Nc3ccccc3)nc2n1Cc1cccs1	.	.	-	.	.	?
O=C(NCc1c(Cl)cccc1Oc1ccccc1)c1ccccc1	.	-[9.22 µM]	.	-	.	-[10 µM]
Cc1ccc(S(=O)(=O)N2CCN(CC(=O)N(CC(C)C)c3c(N)n(CC(C)C)c(=O)[nH]c3=O)CC2)c(C)c1	-	-	-	-	-98	-[10 µM]
Cc1ccc(-c2cc(C(=O)N/N=C/c3c(C)nn(-c4ccccc4)c3C)n[nH]2)s1	-	-	-	-	-115	-[10 µM]
Cc1nn(C)c(C)c1NS(=O)(=O)c1ccccc1	-	-	-	-	-	-
CC(C)CN(CC(C)C)C(=O)CCCC(=O)N(CC(C)C)CC(C)C	.	-	-	-	?	-[10 µM]
COc1cc2ncnc(NCc3ccc(C)cc3)c2cc1OC	-[1.84 µM]	35µM	-	-	?	-[10 µM]
COC(=O)c1c(NC(=O)c2ccco2)sc(C(=O)Nc2ccc(F)cc2)c1C	-	-	-	-	?	-[10 µM]
O=C(NNS(=O)(=O)c1ccccc1)c1cc2cc3ccccc3nc2s1	-	-	-	-	-106	-
COc1ccc(-n2c(C)cc(C(=O)CSc3ccc(NC(C)=O)cc3)c2C)cc1	.	13µM	-	-	-	-[10 µM]
CCc1nnc(NC(=O)CSc2nc(C3CCCCC3)nc3ccccc23)s1	?	-	7.9µM	-	-	-
SMILES	IMPase inh	HttQ103 aggreg	IMPase Li inh	NPSR antag	PNC assembly inh	HTT cytoprotect
O=C(NC1CCCC1)C(c1cccs1)N(Cc1ccco1)C(=O)Cn1nnc(-c2cccs2)n1 (stereo not drawn)	-	-	-	-	?	-[10 µM]
Cc1cccc(-n2ncc3c(NCCN4CCOCC4)ncnc32)c1	?	-	10µM	?	-	-
Cc1ccc2cc(CN(C(=O)c3cccs3)c3ccccc3)c(=O)[nH]c2c1	.	-[9.22 µM]	.	-	.	-[10 µM]
COc1ccccc1NS(=O)(=O)c1cc(NC(=O)C2CC2)ccc1N1CCOCC1	.	?	-	-	.	-
CCCCOc1ccc(C(=O)Nc2ccncc2)cc1	-	-	-	-	-118	-[0.074 µM]
COC(=O)c1ccc(N2C(=O)CC(N(C)CCc3ccc(OC)c(OC)c3)C2=O)cc1 (stereo not drawn)	-	-	-	-	-119	-
Cc1[nH]c2ccccc2c1CCN(Cc1cccnc1)C(=S)Nc1cccc(F)c1	.	-	-	-	.	-
CCCCNc1nc2c(S(=O)(=O)c3ccccc3)nnn2c2ccccc12	.	-	8.9µM	?	.	-
COc1ccc(C(=O)Nc2nc(C)cs2)cc1S(=O)(=O)N1CCCC1	.	-	-	-	.	-
C=CC1=C2C=C(C3CC3)N(C3CCCCC3)C=C2C(=O)C(C)(OC(=O)c2ccco2)C1=O (stereo not drawn)	.	.	-	.	.	-[10 µM]
COc1ccc(Nc2nc(C)cc(C)c2C(N)=O)cc1	-	-	-	-	-	-
COc1ncc2nc(-c3cc(F)cc(F)c3)c(=O)n(CCC#N)c2n1	.	.	-	.	.	-
CC(C)[C@H](NC(=O)c1ccco1)C(=O)OCC(=O)c1ccc2c(c1)NC(=O)CO2	.	-	-	-	.	-[10 µM]
C=C(CO)[C@H]1Cc2c(ccc3c(=O)c4c(oc23)COc2cc(OC)c(OC)cc2-4)O1	.	.	.	.	.	-
CC1(C)CC(=O)C2=C(C1)OC1=C(C(=O)CC(C)(C)C1)C2c1ccc(O)cc1O	-	?	-	13µM	-	-
O=C(Oc1cncc(Cl)c1)c1ccco1	?	-	-	-	-81	-[10 µM]
O=C(c1cc(-c2cccnc2)nc2ccc(Br)cc12)N1CCN(c2ncccn2)CC1	-	-	11.2µM	?	?	-
CN1C(=O)CC(N2CCN(C(=O)CN3CCCC3)CC2)C1=O (stereo not drawn)	-	-	-	-	-	-
Cc1nc(C2CC(=O)OC23CCCCC3)cs1 (stereo not drawn)	-	-	-	-	-	-
